Data from publication PMC4336329 (PLoS ONE, 2015).
Hit rate of the full screen: of about 310,000 compounds, about 2,200 (0.71%) showed an effect of 50% or more. Effects have a minus sign here. For the sample, strong results were picked, then their nearest neighbours and some compounds at random.

Target: human ether-à-go-go-related gene (hERG) potassium channel (human, UniProt Q12809)
Test: primary screen, population patch clamp on CHO cells stably expressing hERG; higher = less effect of the substance

Chain of human ether-à-go-go-related gene (hERG) potassium channel (Q12809 whole entry, looked up): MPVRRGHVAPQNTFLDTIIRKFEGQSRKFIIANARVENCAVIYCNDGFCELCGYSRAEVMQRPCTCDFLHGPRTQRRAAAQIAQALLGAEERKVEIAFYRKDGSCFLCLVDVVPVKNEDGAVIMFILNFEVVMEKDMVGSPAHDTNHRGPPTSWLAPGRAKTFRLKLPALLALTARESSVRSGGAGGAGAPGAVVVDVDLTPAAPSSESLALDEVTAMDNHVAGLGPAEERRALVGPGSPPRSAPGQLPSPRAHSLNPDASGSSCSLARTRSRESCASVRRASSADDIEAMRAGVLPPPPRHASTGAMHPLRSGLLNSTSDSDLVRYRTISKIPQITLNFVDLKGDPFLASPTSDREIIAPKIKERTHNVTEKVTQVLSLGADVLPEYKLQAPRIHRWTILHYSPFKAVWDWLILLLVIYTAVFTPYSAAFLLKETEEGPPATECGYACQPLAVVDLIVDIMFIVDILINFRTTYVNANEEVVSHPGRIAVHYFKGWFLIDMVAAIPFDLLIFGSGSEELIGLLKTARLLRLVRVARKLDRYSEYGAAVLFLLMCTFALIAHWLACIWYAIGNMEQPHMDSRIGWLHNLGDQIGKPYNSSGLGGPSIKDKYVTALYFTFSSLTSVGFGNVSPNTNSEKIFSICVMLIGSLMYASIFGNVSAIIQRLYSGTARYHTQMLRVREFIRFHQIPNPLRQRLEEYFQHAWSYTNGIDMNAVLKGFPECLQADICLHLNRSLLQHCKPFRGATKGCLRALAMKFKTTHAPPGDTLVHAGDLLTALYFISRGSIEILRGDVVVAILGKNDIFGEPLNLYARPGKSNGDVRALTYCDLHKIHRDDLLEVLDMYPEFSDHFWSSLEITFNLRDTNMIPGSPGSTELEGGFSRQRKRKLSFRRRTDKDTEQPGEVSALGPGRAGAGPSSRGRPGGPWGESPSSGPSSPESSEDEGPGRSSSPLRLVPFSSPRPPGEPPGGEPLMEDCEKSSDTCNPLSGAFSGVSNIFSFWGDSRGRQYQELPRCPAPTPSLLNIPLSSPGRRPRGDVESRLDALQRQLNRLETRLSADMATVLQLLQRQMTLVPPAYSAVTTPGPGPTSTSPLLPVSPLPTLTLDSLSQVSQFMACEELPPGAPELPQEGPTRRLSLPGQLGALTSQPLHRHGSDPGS

| SMILES | hERG current change (%, negative = inhibition) at 1uM [%] |
| --- | --- |
| S=C1NNC2(NN1)C1CC3CC(C1)CC2C3 | 12.4 |
| Cc1ccc(NC(=O)CSc2nnc(Cn3cnc4ccccc43)o2)c(C)c1 | 20.5 |
| CCN(CC)CCCN1C(=O)CSC1c1ccc([N+](=O)[O-])cc1.Cl (stereo not drawn) | -74.4 |
| CC(NC(=O)Cc1cccs1)c1ccc2c(c1)OCO2 (stereo not drawn) | -4.41 |
| COc1ccc(C2/C=C\CN(C(=O)c3ccc(C)cc3)[C@H](Cc3ccccc3)C(=O)N2Cc2ccc(F)cc2)cc1 (stereo partly drawn) | 11.8 |
| CN1CCN(C(=O)/C(=C/c2ccc(F)cc2)c2ccsc2)CC1.Cl | -52.8 |
| O=C(NCCN1CCOCC1)/C(=C/c1ccccc1)NC(=O)c1ccccc1 | 3.35 |
| Cc1ccc(S(=O)(=O)c2ccc(Cl)cc2)cc1S(=O)(=O)N1CCOCC1 | 3.5 |
| CC(CCc1ccc(O)cc1)NCc1ccc(Cl)cc1Cl (stereo not drawn) | -10.9 |
| Cc1csc2ncnc(NC3CCN(Cc4ccccc4)CC3)c12 | -35.4 |
| COc1ccc(CN2CCN(Cc3cccn3-c3ncccn3)CC2CCO)c(C)c1C (stereo not drawn) | -80.4 |
| Cc1cccn2c(=O)c3cc(C(=O)NCc4ccco4)c(=N)n(C4CCCCC4)c3nc12 | -84.8 |
| N/C(Cc1ccc([N+](=O)[O-])cc1)=N\OC(=O)c1ccc(Br)cc1 | -3.44 |
| CC(=O)c1ccc(NC(=S)N2CCN(c3cccc(Cl)c3)CC2)cc1 | 12.6 |
| CC(Cc1ccccc1Sc1ccccc1)N(C)C.O=C(O)/C=C\C(=O)O (stereo not drawn) | -60.6 |
| COc1cc(OC)cc(C(=O)Oc2ccc(/C=N/Nc3nc4ccccc4s3)cc2OC)c1 | 0.482 |
| COCCN1C(=O)C(=O)/C(=C(/O)c2ccc(S(=O)(=O)N3CCCCC3)cc2)C1c1ccc(OC)cc1 (stereo not drawn) | 11.9 |
| CCn1cc(CCCC(=O)NCc2ccc(OC)cc2)c2ccccc21 | 15.1 |
| O=C(O)c1ccc(CSc2nnnn2-c2ccc(F)cc2)cc1 | 6.99 |

| SMILES | hERG current change (%, negative = inhibition) at 1uM [%] |
| --- | --- |
| CCN(CC)CCNc1ncnc2c1[nH]c1ccc(OC)cc12 | -42.6 |
| Cc1ccc(S(=O)(=O)N2CCCCC2)cc1C(=O)N(CCc1ccccc1)Cc1ccccc1 | 12.2 |
| OC(COc1ccccc1)CN1CCCC1 (stereo not drawn) | 9.18 |
| CCOC(=O)C1(CCc2ccccc2)CCN(CC(O)CO)CC1 (stereo not drawn) | 1.26 |
| C=CCOc1ccccc1/C=N/NC(=O)Cc1ccccc1 | 14.3 |
| COc1cc(S(=O)(=O)N2CCN(C)CC2)ccc1Cl | 14.8 |
| CCn1ccnc1CNC(=O)CC1C(=O)NCCN1Cc1ccc(F)cc1Cl (stereo not drawn) | 13.5 |
| O=C(CN1CCN(C(=O)c2ccco2)CC1)NCc1ccc(Cl)cc1 | -35.1 |
| NC(=O)C1(N2CCCCC2)CCN(CC(=O)Nc2ccccc2-c2ccccc2)CC1 | 15.5 |
| CC(=O)Nc1ccc(S(=O)(=O)N2CCN(c3cc(C)nc4ccccc34)CC2)cc1 | -71.6 |
| c1ccc2c(N3CCCC3)nc(-c3ccncc3)nc2c1 | 1.09 |
| COc1cc(C(=O)NC2CCCCC2)ccc1OC1CCN(C(C)=O)CC1 | 11.4 |
| Cc1ccc(Cl)cc1N1CCN(C(=O)c2cc3c(=O)[nH]c4ccccc4c3n2C)CC1 | 10.4 |
| O=C(CCC1CCN(C(=O)c2ccco2)CC1)NCc1ccc(F)cc1 | -62 |
| Cc1ccc(OCCOCCN2CCN(C)CC2)c(C(C)(C)C)c1.O=C(O)C(=O)O | 13.2 |
| OCc1ncccc1O | 8.62 |
| COCCNC(=O)c1cccc(OC2CCN(Cc3ccc(C(C)C)cc3)CC2)c1 | -11.3 |
| O=C1N=c2ccccc2=C1c1sc(=S)n(CC2CCCO2)c1O (stereo not drawn) | 10.8 |
| COc1ccc(/C=N/NC(=O)c2cc(OC)c(OC)c(OC)c2)cc1CN1CCc2cc(OC)c(OC)cc2C1C (stereo not drawn) | -21.9 |

| SMILES | hERG current change (%, negative = inhibition) at 1uM [%] |
| --- | --- |
| O=C(CCN1C(=O)C2C3C=CC(C3)C2C1=O)N1CCN(c2ccc([N+](=O)[O-])cc2)CC1 (stereo not drawn) | -49.5 |
| O=C(COC(=O)/C=C/c1ccccc1F)Nc1nnc(-c2ccccc2)o1 | 7.16 |
| OCC1(CCc2ccccc2)CCN(Cc2cc(Cl)ccc2O)CC1 | -5.01 |
| Cl.O=C(CCCN1CCC(O)(c2cccc(C(F)(F)F)c2)CC1)c1ccc(F)cc1 | -80.9 |
| CCN(CC)CCOC(=O)c1cc2cc(COC)ccc2o1.CI | 9.98 |
| COc1cccc(-n2c(SCC(=O)Nc3nccs3)nnc2-c2ccoc2C)c1 | -84.6 |
| COC(=O)[C@H](C)NC(=O)Nc1ccc(C)c(C)c1 | 15.2 |
| CC1=C(C(=O)Nc2ccccc2)C(c2coc3ccccc3c2=O)C2=C(CCCC2=O)N1 (stereo not drawn) | 10.3 |
| Cc1cccc(C)c1OCC(O)CN.Cl.O (stereo not drawn) | 10.5 |
| CCN(CC)CCSc1nnc2c3ccccc3n(Cc3ccccc3)c2n1 | -73.4 |
| COCCSc1nc2c(c(=O)[nH]c(=O)n2C)n1Cc1cccc(C)c1 | -5.69 |
| COc1ccc(-n2nc3c(N4CCC(C(=O)NCCc5ccco5)CC4)nnc(C)c3c2C)cc1 | 19.1 |
| CC1CCCCN1C(=O)C(Cc1ccccc1)N1C(=O)C2CCCCC2C1=O (stereo not drawn) | 10.7 |
| O=C1C2CCCN2C(=O)N1CCCN1CCN(c2ccc([N+](=O)[O-])cc2)CC1 (stereo not drawn) | -63.3 |
| CCS(=O)(=O)NCCCc1ccccc1 | -5.33 |
| CCCn1c(SCC(=O)Nc2cccc(C(=O)OCC)c2)nnc1-c1ccoc1C | 5.88 |
| Cc1cc(=O)n2nc(N3CCC(C(=O)NCC(C)c4ccccc4)CC3)sc2n1 (stereo not drawn) | 11.7 |
| CCOC(=O)N(NC(=O)C(O)(CC(C)C)CC(C)C)c1ccccc1 | 6.37 |
| O=c1c2[nH]c3ccc(Cl)cc3c2ncn1CCN1CCCCC1 | -43.9 |
